This is a sample that favours compounds with a hit; in the whole collection about 1.5% have one here.
HUVEC tox TNFa – toxic to HUVEC cells under TNF alpha stimulation | HUVEC TNFalpha-stimulated, Hoechst cell count, imaging | cell count reduction, % at 2 µM | actives 0.17% (n = 93,000) | AID 848;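 active = cell count reduction exceeding the screen mean by over 5 SD, scaled to untreated wells per plate, cut at about 78% in these data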;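 also: cells counted after 24 h of TNF alpha exposure following the 1 h pretreatment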
HUVEC tox IL1B – HUVEC cytotoxicity counter-screen, IL-1B stimulated; HUVEC cell count loss, Hoechst imaging; actives 0.41% (n = 94,000); cell count reduction, % at 2 µM;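 active = cell count reduction more than 3 SD above the screen-wide mean, cut at about 70% in these data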;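 also: normalized per plate to untreated control cells as the no-loss baseline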
NFkB transloc pot – enhances IL-1B driven NFkB nuclear translocation | actives 0.3% (n = 94,000) | activation, % at 2 µM | AID 819 | HUVEC IL-1B NFkB p65 nuclear translocation imaging;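 active = activation above 40%, about the mean plus 3 SD, also judged a hit on visual image review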;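 also: percent activation is computed from the nuclear over cytoplasmic p65 intensity ratio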
NFkB transloc inh – blocks IL-1B driven NFkB nuclear translocation in HUVEC cells; HUVEC IL-1B NFkB p65 nuclear translocation imaging; inhibition, % at 2 µM; actives 0.43% (n = 94,000); AID 796;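 active = inhibition above about 30% together with a positive call from visual inspection of the well image, limit read from the data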;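 also: nuclear over cytoplasmic p65 intensity ratio measured by imaging; 0% = IL-1B stimulated DMSO wells and 100% = unstimulated DMSO wells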
VCAM1 TNFa inh – reduces TNF alpha induced VCAM1 expression in HUVEC; actives 0.48% (n = 95,000); AID 802; HUVEC TNFa-induced VCAM-1 immunofluorescence, high-content imaging; inhibition, % at 2 µM;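 active = inhibition above the batch mean plus 3 SD, with images confirmed as a hit by eye, cut at about 37% in these data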;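 also: 0% = TNF-stimulated DMSO wells and 100% = unstimulated control wells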
The depositor's hits bear a star; x = no result shown.

SMILES	HUVEC tox TNFa	HUVEC tox IL1B	NFkB transloc pot	NFkB transloc inh	VCAM1 TNFa inh
CN(Cc1ccccc1)Cc1ccccc1OC(=O)N(C)C	-13	-1	-8	8	22
CN1C(=O)N(C)C(=O)C2(Cc3ccccc3N3CCOCC32)C1=O (centres undefined)	32	14	11	-11	66*
CCCCn1c(O)c(C=Nc2c(C)n(C)n(-c3ccccc3)c2=O)c(=O)[nH]c1=O	-5	-46	48*	-48	6
O=C(CSC1c2ccccc2-c2ccccc21)N/N=C/c1ccccc1O	-20	1	-4	4	11
C=CCN1C(=O)NC(=O)/C(=C/c2cccn2C)C1=O	-38	2	-41	41*	-24
OC(c1ccc(F)cc1)C(c1ccccc1)N1CCOCC1 (centres undefined)	-12	26	-6	6	15
CCCN(CC#CCOc1ccc(OC)cc1)CCC	-8	-3	-14	14	5
CN1C(=O)C(C2(C#N)CCCCC2)C(=O)N(C)C1=O	-10	3	49*	-48	17
Cn1c(O)c(C(c2ccccn2)c2c(O)n(C)c(=S)[nH]c2=O)c(=O)[nH]c1=S	5	91*	3	-3	1
C=CCN1C(=O)NC(=O)C(Cc2ccc(OC)c(OC)c2)C1=O (centres undefined)	-6	24	-17	17	12
CC(C)Oc1cc(-n2c(=S)[nH]c3ccccc3c2=O)c(Cl)cc1Cl	-10	11	-6	6	8
COC(=O)C[C@]1(C(=O)OC)CN(C#N)N(c2ccc(Cl)cc2)C12c1ccccc1-c1ccccc12	x	-123	-26	26	100*
O=C(CCCOc1ccc(Cl)cc1Cl)N1CCC2(CC1)OCCO2	-5	85*	-97	97*	16
COc1cc2c3c(c1OC)-c1cc(O)ccc1CC3NCC2 (centres undefined)	66	1	2	-2	44*
CN1CCc2nc(N)c(C#N)c(-c3ccccc3)c2C1	-21	-31	-6	6	15
O=C(c1ccccc1F)c1cn(CC(=O)N2CCOCC2)c2ccccc12	7	2	-5	5	7
CCOC(=O)CC1=C(C(=O)OCC)C2(C(=O)N1CC(=O)OC)C(C#N)=C(N)Oc1ccccc12 (centres undefined)	-15	-12	-1	1	12
CN1CCc2nc3sc(C#N)c(N)c3c(-c3cccs3)c2C1	74	20	-2	2	90*

From PubChem
